# The list is not random: actives were taken first. Their share in the collection is about 3.4%.
# PLC-beta3 inh: human PLC-beta3 inhibitors, primary screen, biochemical, fluorescence; 1-phosphatidylinositol 4,5-bisphosphate phosphodiesterase beta-3 (Homo sapiens), Q01970; Purified PLC-beta3, fluorogenic substrate; inhibition, % at 12.2 µM; hit rate 0.18% among 370,000; in the data active = inhibition above about 11%
# ADAM10 inh: human ADAM10 inhibitors, primary screen, biochemical, QFRET, HTS. recombinant ADAM10, EDANS/DABCYL FRET peptide cleavage, 3 h. Disintegrin and metalloproteinase domain-containing protein 10 (Homo sapiens), O14672. AID 720582, 2013. hit rate 0.62% among 370,000. inhibition, % at 7 µM;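 active = inhibition above a per-campaign cutoff equal to the mean of compounds falling between control-based bounds plus 3 SD, cut at about 20% in these data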
# sPLA2-III inh: human group III sPLA2 inhibitors, primary screen, biochemical, QFRET, BODIPY PC-A2 liposome substrate; QFRET BODIPY PC-A2 liposome hydrolysis, fluorescence; Group 3 secretory phospholipase A2 (Homo sapiens), Q9NZ20; inhibition, % at 12.2 µM; AID 743126, 2013; hit rate 0.56% among 370,000;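 active = inhibition above mean plus 3 SD of compounds lying within the high and low control bounds, cut at about 19% in these data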
# Target sequence (Q9NZ20 whole entry, looked up): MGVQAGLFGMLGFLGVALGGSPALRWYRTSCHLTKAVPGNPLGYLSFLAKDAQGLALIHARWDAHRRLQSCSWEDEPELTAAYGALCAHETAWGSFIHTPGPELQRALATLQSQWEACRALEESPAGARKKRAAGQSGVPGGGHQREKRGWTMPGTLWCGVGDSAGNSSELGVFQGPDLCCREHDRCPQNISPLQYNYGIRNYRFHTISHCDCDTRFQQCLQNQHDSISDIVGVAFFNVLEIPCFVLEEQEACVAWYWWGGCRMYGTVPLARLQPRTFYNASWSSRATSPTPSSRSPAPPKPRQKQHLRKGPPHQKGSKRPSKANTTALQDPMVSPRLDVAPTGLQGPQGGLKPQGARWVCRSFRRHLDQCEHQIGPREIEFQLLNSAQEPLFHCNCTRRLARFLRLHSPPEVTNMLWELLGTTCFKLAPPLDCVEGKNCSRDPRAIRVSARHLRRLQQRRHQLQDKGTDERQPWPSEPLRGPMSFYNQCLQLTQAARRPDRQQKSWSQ
# PLCg1 inh: PLC-gamma1 enzyme inhibitors, primary screen, biochemical, fluorescence, purified enzyme; inhibition, % at 12.2 µM; fluorogenic substrate; 1-phosphatidylinositol 4,5-bisphosphate phosphodiesterase gamma-1 (Homo sapiens), P19174; AID 720700, 2013; hit rate 0.84% among 370,000; in the data active = inhibition above about 9.5%
# proKLK7 act: proKLK7 zymogen activators, primary screen, biochemical, fluorescence intensity; Kallikrein-7 (Homo sapiens), P49862; purified proKLK7, EDANS-DABCYL substrate fluorescence; 100% is mature enzyme control, 0% vehicle; activation, % at 7 µM; hit rate 0.9% among 370,000;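 active = activation above the mean of all tested compounds plus 3 SD, computed per campaign excluding outliers beyond control limits, cut at about 13% in these data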
# ADAM17 inh: ADAM17 inhibitors, primary screen, biochemical, QFRET. recombinant ADAM17, EDANS/DABCYL FRET peptide cleavage. inhibition, % at 6.95 µM. AID 720648, 2013. hit rate 0.83% among 370,000. Disintegrin and metalloproteinase domain-containing protein 17 (Homo sapiens), P78536;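 active = inhibition above the mean of compounds lying between control limits plus 3 SD, set per campaign, cut at about 8.5% in these data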
# ADAM10 confirm: human ADAM10 inhibitors, confirmation, biochemical, QFRET, triplicate | ADAM10 QFRET peptide cleavage, EDANS fluorescence | shares compounds with ADAM10 inh | inhibition, % at 6.95 µM | hit rate 1% among 2,100;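 active = inhibition above about 20% chosen separately for each screening run, limit read from the data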
# ADAM17 counter: ADAM17 inhibitors, counter-screen for ADAM10 exosite inhibitor project, biochemical, QFRET, high throughput; shares compounds with ADAM10 inh; inhibition, % at 6.95 µM; ADAM17 QFRET peptide cleavage, EDANS fluorescence; hit rate 0.5% among 2,100;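 active = mean triplicate inhibition above the solvent-only control wells' mean plus 3 SD, cut at about 12% in these data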
# ADAM10 counter: ADAM10 inhibitors, counter-screen for ADAM17 exosite inhibitor project, biochemical, FRET, human ADAM10. shares compounds with ADAM17 inh. recombinant ADAM10, EDANS/DABCYL FRET peptide cleavage, 3 h. AID 743256, 2014. hit rate 47% among 2,900. inhibition, % at 6.95 µM;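 active = mean inhibition over the triplicate runs exceeds the activity threshold set in the earlier primary screen, cut at about 20% in these data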
# ADAM17 confirm: ADAM17 inhibitors, hit retest, confirmation, biochemical, QFRET peptide cleavage. shares compounds with ADAM17 inh. recombinant ADAM17, EDANS/DABCYL QFRET peptide cleavage. inhibition, % at 6.95 µM. hit rate 65% among 2,900;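 active = mean inhibition across replicates above the hit cutoff set in the primary screen, cut at about 8.5% in these data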
# Numbers stand for hits; i = inactive; nt = no result given; ! = not confirmed by another sample.
SMILES,PLC-beta3 inh,ADAM10 inh,sPLA2-III inh,PLCg1 inh,proKLK7 act,ADAM17 inh,ADAM10 confirm,ADAM17 counter,ADAM10 counter,ADAM17 confirm
OC(CNCCNc1ncccc1C(F)(F)F)Cn1ccc2ccccc21 (configuration not stated),i,i,i,i,i,i,nt,nt,nt,nt
NC1=NC(=O)C(=Cc2ccccc2)S1,i,i,i,i,i,i,nt,nt,nt,nt
CCc1ccccc1N/C(=N\S(=O)(=O)c1ccccc1)C(F)(F)F,i,i,i,i,i,i,nt,nt,nt,nt
Cc1onc(-c2c(Cl)cccc2Cl)c1C(=O)N[C@@H]1C(=O)N2[C@@H]1SC(C)(C)[C@@H]2C(=O)O,i,21!,i,i,i,9.6!,i,i,i,i
COc1cccc(Nc2ncccc2C(=O)Nc2ccccc2)c1,i,28.5,i,i,i,18.6,i,i,i,i
N#CCCn1nc(-c2ccc([N+](=O)[O-])cc2)cc1Nc1ccccc1NC(=O)C(F)(F)F,i,36,i,i,i,20,i,i,i,9.5
CCCCCCNC(=O)C1CSCCS(=O)(=O)N1Cc1ccc(OC)cc1 (configuration not stated),i,i,i,i,i,i,nt,nt,nt,nt
CN(C)S(=O)(=O)Oc1ccccc1C(=O)Nc1ccc(F)cc1F,i,i,i,i,i,i,nt,nt,nt,nt
CC(=O)c1ccc(S(=O)(=O)NCC2CCN(C(=O)C(=O)c3cc4ccccc4o3)CC2)cc1,i,i,i,i,i,i,nt,nt,nt,nt
C=Cc1ccc(C(=O)Nc2nnc(-c3cccnc3)s2)cc1,i,i,i,i,i,i,nt,nt,nt,nt
O=C(COC(=O)[C@H](Cc1c[nH]c2ccccc12)NC(=O)c1cccs1)NCc1ccccc1,i,i,i,i,i,i,nt,nt,nt,nt
Cc1ccccc1NS(=O)(=O)c1cc(C(=O)Nc2cccc([N+](=O)[O-])c2)ccc1C,i,27,i,i,i,11,i,i,36,22
COc1ccc(-c2n[nH]c(C)c2-c2cnn(-c3ccccc3)c2)c(O)c1C,i,31.6,i,i,i,15.5,i,i,27.2,15.9
C/C(=N/NC(=O)CSc1nnc(-c2ccccc2)n1-c1ccc(Cl)cc1)c1cccc(O)c1,i,i,i,i,i,i,nt,nt,nt,nt
CCOc1ccc(Br)cc1S(=O)(=O)Nc1ccc(Cl)c(S(=O)(=O)N(CC)c2ccccc2)c1,i,27.2,i,i,i,9.4,i,i,34.5,19.1
COc1ccccc1CNS(=O)(=O)c1cc(-c2cc(C)no2)ccc1C(C)C,i,32,i,i,i,11,i,i,i,12

# Screening results deposited in PubChem BioAssay by The Scripps Research Institute Molecular Screening Center.
